PubChem BioAssay (EPA / NIEHS)
Active and inactive are the calls of the source. The calls were made as follows: active = hit-call score of the fitted dose curve at least 0.9, where 1 is the maximum; inactive = score below 0.9.

Experiment: APR_HepG2_p53Act_1hr: Apredica 1-hour HepG2 Assay for p53 Activation (AID 2282671)
Settings: high-content imaging, actives raise or lower the signal
Method: APR_HepG2_1hr is a cell-based, multiplexed-readout assay that uses HepG2, a human liver cell line, with measurements taken at 1 hour after chemical dosing in a 384-well plate.APR_HepG2_p53Act_1hr is one of 10 assay component(s) measured or calculated from the APR_HepG2_1hr assay. It is designed to make measurements of dna content, a form of viability reporter, as detected with fluorescence intensity signals by HCS Fluorescent Imaging technology.Data from the assay component APR_HepG2_p53Act_1hr was analyzed into 1 assay endpoint. This assay endpoint, APR_HepG2_p53Act_1hr, was analyzed with bidirectional fitting relative to DMSO as the negative control and baseline of activity. Using a type of viability reporter, measures of protein for gain or loss-of-signal activity can be used to understand the signaling at the pathway-level as they relate to the gene TP53. Furthermore, this assay endpoint can be referred to as a primary readout, because this assay has produced multiple assay endpoints where this one serves a signaling function. To generalize the intended target to other relatable targets, this assay endpoint is annotated to the dna binding intended target family, where the subfamily is tumor suppressor.
Cells were treated with dimethyl sulfoxide (DMSO) as a solvent control at a final concentration of 0.5% v/v or with compounds in DMSO with a resulting final DMSO concentration of 0.5% v/v. Compound treatment was done at concentrations of 0.39, 0.78, 1.56, 3.12, 6.24, 12.5, 25, 50, 100, and 200 uM in duplicate on each plate. Cells were treated with compounds for 1, 24, or 72 hr. Carbonyl […] m-chloro-phenylhydrazone (CCCP) and taxol were used as positive controls for mitochondrial function and cytoskeletal stability, respectively; DMSO served as the negative control for this experiment. Cells were fixed by the direct addition of 50 uL formaldehyde in Hank's Balanced Salt Solution (HBSS) to a final concentration of 3.7%. After incubation in the fixation medium for 30 min at room temperature (293-298 K), cells were rinsed twice with HBSS and treated with cell permeabilization buffer (16 uL of 0.5% Triton X-100) for 10 min at room temperature (293-298 K) before labeling. For mitochondrial membrane potential and mitochondrial measurements, pre-fixed cells were incubated with 50 uL of MitoTracker Red CMXRos (Invitrogen) at a concentration of 250 nM for 30 min before fixation. In the remaining cases, post-fixed cells were labeled by incubation with a multiplexed mixture of primary antibodies in HBSS for 60 min at room temperature (293-298 K) to detect immunoreactivity of c-Jun (1:500), phospho-histone H3 (1:100), phospho-histone H2A.x (1:200), p53 (1:400), alpha-tubulin (1:200) and Hoechst 33342 (2 ug/mL). Cells were labeled for multiplexed imaging on two separate plates: a) Hoechst 33342, MitoTracker Red, phospho-histone H3, and alpha-tubulin, and b) Hoechst 33342, phospho-histone H2A.x, and c-Jun. A final rinse with HBSS (50 uL) was performed before analysis. The primary and secondary antibodies for the proteins were phospho-histone H3 (rabbit anti-phospho-histone H3 and FITC-donkey anti-rabbit IgG), phospho-histone H2A.x (mouse anti-phospho-histone H2A.x and FITC-donkey anti-mouse IgG), c-Jun (rabbit anti-phospho-c-Jun and Cy3-donkey anti-rabbit IgG), p53 (sheep anti-p53 and Cy5-donkey anti-sheep IgG), alpha-tubulin (mouse anti-alpha-tubulin and Cy5-donkey anti-mouse IgG). These antibodies are available as the CellCiphr HepG2 assay kit (Millipore).Digital images of each well were captured using a Cellomics ArrayScan VTI (Thermo Scientific Cellomics) (0.8 NA objective, 0.63x optical coupler, and XF-93 filter set) at 20x magnification. The images were acquired using the autofocus feature of the ArrayScan instrument, which entails the following steps. First, the camera focuses on channel 1 (Hoechst 33342), where nuclei are identified. Second, a Z offset of 1 um is used for capturing mitochondria (MitoTracker Red). […]

Structure (SMILES) | outcome
CN(C)C(=O)Nc1ccc(Cl)c(Cl)c1 | inactive
CCSC(=O)N(CC(C)C)CC(C)C | inactive
COC(=O)c1ccccc1C(=O)O | inactive
C#CCOC(=O)[C@@H](C)Oc1ccc(Oc2ncc(Cl)cc2F)cc1 | inactive
Cc1nn(C)c(Oc2ccccc2)c1C=NOCc1ccc(C(=O)OC(C)(C)C)cc1 | inactive
CC(C)(c1ccc(O)cc1)c1ccc(O)cc1 | inactive
CCC(C)OC(=O)N1CCCCC1CCO (stereo not given) | inactive
CCOC(=O)COc1cc(-n2ncc(C(F)(F)F)c(C)c2=O)c(F)cc1Cl | inactive
COC(=O)c1cccc(C)c1S(=O)(=O)NC(=O)Nc1nc(OCC(F)(F)F)nc(N(C)C)n1 | inactive
CCOC(=O)NCCOc1ccc(Oc2ccccc2)cc1 | inactive
CCCOC(=O)c1ccc(C(=O)OCCC)nc1 | inactive
O=C(O)C1(C(=O)Nc2ccc(Cl)cc2Cl)CC1 | inactive
CCOC(=O)C(C)Oc1ccc(Oc2nc3ccc(Cl)cc3o2)cc1 (stereo not given) | inactive
COC(=O)c1ccc(I)cc1S(=O)(=O)NC(=O)Nc1nc(C)nc(OC)n1 | inactive
CCN(Cc1c(F)cccc1Cl)c1c([N+](=O)[O-])cc(C(F)(F)F)cc1[N+](=O)[O-] | inactive
COc1nc(C)nc(NC(=O)NS(=O)(=O)c2ccccc2OCCCl)n1 | inactive
O=C(Nc1ccc([N+](=O)[O-])cc1Cl)c1cc(Cl)ccc1O | inactive
CC1(C)C(C=C(Cl)Cl)C1C(=O)OCc1cccc(Oc2ccccc2)c1 (stereo not given) | inactive
c1ccc(Nc2ccccc2)cc1 | inactive
COC(=O)c1ccccc1S(=O)(=O)NC(=O)Nc1nc(OC(F)F)cc(OC(F)F)n1 | inactive

Structure (SMILES) | outcome
C=CCOC(Cn1ccnc1)c1ccc(Cl)cc1Cl (stereo not given) | inactive
CCCN(CCC)C(=O)SCC | inactive
CCC(O)=C1C(=O)CC(C(=O)O)CC1=O (stereo not given) | inactive
CCOC(=O)[C@H](C)Oc1ccc(Oc2nc3ccc(Cl)cc3o2)cc1 | inactive
CCCCOC(=O)C(C)Oc1ccc(Oc2ccc(C(F)(F)F)cn2)cc1 (stereo not given) | inactive
Oc1ccc(C(c2ccc(O)cc2)C(Cl)(Cl)Cl)cc1 | inactive
CCNc1nc(N)nc(Cl)n1 | inactive
COC(=O)CSc1cc(N=c2sc(=O)n3n2CCCC3)c(F)cc1Cl | inactive
COC(=O)c1ccc(CNS(C)(=O)=O)cc1S(=O)(=O)NC(=O)Nc1nc(OC)cc(OC)n1 | inactive
CCCCOC(=O)[C@@H](C)Oc1ccc(Oc2ccc(C(F)(F)F)cn2)cc1 | inactive
CC(C)(C)[C@@H](O)[C@@H](Cc1ccc(Cl)cc1)n1cncn1 | inactive
CCCCCCC(C)OC(=O)COc1nc(F)c(Cl)c(N)c1Cl (stereo not given) | inactive
COCCO | inactive
CCCOC(=O)NCCCN(C)C | inactive
OB(O)O | inactive
CCCCC(CC)CN1C(=O)C2C3C=CC(C3)C2C1=O (stereo not given) | inactive
CSC(=O)c1cccc2nnsc12 | inactive
COC(=O)c1c(Cl)nn(C)c1S(=O)(=O)NC(=O)Nc1nc(OC)cc(OC)n1 | inactive
CCCCC(CC)COC(=O)c1ccccc1C(=O)O (stereo not given) | inactive
CCCN(CCC)c1c([N+](=O)[O-])cc(C(F)(F)F)c(N)c1[N+](=O)[O-] | inactive
